Compound activity: PubChem BioAssay, several laboratories
PfHsp90 set2 = inhibits growth of yeast expressing Plasmodium falciparum Hsp90; S. cerevisiae expressing PfHsp90, BacTiter-Glo ATP, 48 h; yeast lacking PDR1 and PDR3 efflux regulators; inhibition, % at 9.4 µM; actives 0.32% (n = 310,000); AID 504621;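 active means every replicate shows inhibition above about 80%, whatever the replicate mean, limit read from the data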;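 further: 0% = DMSO neutral controls and 100% = 20 µM radicicol positive controls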
tim23-1 inh = growth inhibitors of tim23-1 mutant yeast; S. cerevisiae tim23-1 growth, BacTiter-Glo luminescence, 24 h; inhibition, % at 20 µM; actives 1.3% (n = 330,000);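 active means growth inhibition of the mutant yeast at or above 50%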;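 further: temperature-sensitive mutant grown at 25 °C; plate controls were DMSO-treated mutant yeast for no effect and medium wells lacking yeast for full effect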
TIM10 inh = TIM10 yeast growth inhibition; S. cerevisiae TIM10 strain growth, BacTiter-Glo luminescence, 24 h; inhibition, % at 10 µM; actives 1.4% (n = 330,000); AID 463195;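 active means inhibition of 40% or more at the single tested concentration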;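 further: wild-type TIM10 isogenic control strain grown at permissive 25 °C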
tim10-1 inh = inhibits growth of tim10-1 mutant yeast | inhibition, % at 20 µM | S. cerevisiae tim10-1 ts strain growth, BacTiter-Glo, 24 h | actives 2.2% (n = 330,000) | AID 463190;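 active means inhibition of at least 40%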;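 further: mutant grown at 25 °C; 0% = DMSO wells with yeast and 100% = wells holding no yeast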
B2AR ag = human beta-2 adrenergic receptor agonism by FAP | Am2.2-beta2AR cells, FAP receptor internalization, flow cytometry | response, % (concentration not given with the values) | actives 0.43% (n = 340,000) | P07550 | AID 504454;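 active means response above a set limit, near 3 SD of response in nonfluorescent compounds, cut at about 42% in these data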
Target sequence (P07550 whole entry, looked up): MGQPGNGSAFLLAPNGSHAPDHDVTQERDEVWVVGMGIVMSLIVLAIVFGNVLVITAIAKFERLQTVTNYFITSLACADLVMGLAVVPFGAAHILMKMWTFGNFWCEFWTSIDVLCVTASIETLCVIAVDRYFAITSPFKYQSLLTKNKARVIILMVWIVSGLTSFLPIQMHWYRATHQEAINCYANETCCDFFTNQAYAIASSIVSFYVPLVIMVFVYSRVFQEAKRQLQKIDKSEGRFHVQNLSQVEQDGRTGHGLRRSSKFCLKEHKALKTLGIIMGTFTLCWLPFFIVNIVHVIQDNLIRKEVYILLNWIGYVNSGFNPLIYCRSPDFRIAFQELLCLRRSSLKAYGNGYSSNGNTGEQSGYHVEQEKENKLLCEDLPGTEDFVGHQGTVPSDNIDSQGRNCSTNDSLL
tim10-1 conf = tim10-1 yeast growth inhibition, confirmed | shares compounds with tim10-1 inh | S. cerevisiae tim10-1 ts strain growth, BacTiter-Glo, 24 h | inhibition, % at 20 µM | actives 56% (n = 7,400);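 active means inhibition of yeast growth at or above a set limit in either of two repeat tests at 20 µM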;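 further: tim10-1 mutant grown at permissive 25 °C to find synthetic lethal compounds; 0% = DMSO yeast wells and 100% = medium wells without yeast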
tim10 confirm = confirmation of TIM10 yeast growth inhibitors. shares compounds with TIM10 inh. S. cerevisiae tim10 strain growth, BacTiter-Glo luminescence, 24 h. inhibition, % at 10 µM. actives 63% (n = 4,600);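 active means inhibition of yeast growth at or above a set limit in either of two replicates at 10 µM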;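 further: this counterscreen used the strain with wild-type TIM10; 0% = yeast with DMSO and 100% = medium wells lacking yeast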
* = called active by the depositor; nt = not tested or not shown. Hits are enriched below; roughly 3.8% of the tested compounds scored in any of these assays.

SMILES	PfHsp90 set2	tim23-1 inh	TIM10 inh	tim10-1 inh	B2AR ag	tim10-1 conf	tim10 confirm
CC(=O)Oc1c(-c2ccco2)oc2ccccc2c1=O	-48	48	62*	53*	14	49*	61*
O=[N+]([O-])c1cccnc1N1CCC(c2cc(-c3ccc(Cl)cc3)n[nH]2)CC1	57	14	49*	43*	14	37*	46*
O=C1CSC(=S)N1Nc1ccccc1	9	nt	nt	nt	-1	nt	nt
C=CCc1cccc(/C=N/NC(=O)CNc2ccccc2OC)c1O	-18	25	97*	47*	10	30	47*
COc1ccc(CCNC(=O)Cc2ccc(OC)c(OC)c2)cc1OC	-6	8	-7	29	5	nt	nt
Cc1cc(C)c2c(N)c(S(=O)(=O)c3ccccc3)sc2n1	-5	-9	18	18	1	nt	nt
O=C(/C(=C/O)N=Nc1ccccc1Cl)c1ccccc1	-15	47	91*	43*	10	21	18
COc1ccc2cc3cc(C(=O)NCCCN4CCOCC4)oc3nc2c1	24	45	79*	58*	-1	67*	81*
O=C(NCc1ccco1)c1ccccc1Nc1ccc(F)cc1	-5	47	44*	52*	-4	47*	36*
COc1ccc2cc3cc(C(=O)NCCN4CCN(Cc5ccccc5)CC4)oc3nc2c1	-9	39	75*	57*	13	58*	-21
CCOc1ccc(N2C(=O)CC(Cc3cc(C)cc(C)c3)C2=O)cc1 (stereo unspecified)	-6	24	-5	24	-7	nt	nt
COc1ccccc1/C=C/CN1CCCC(CCC(=O)NCc2ccccc2F)C1 (stereo unspecified)	9	12	43*	52*	-2	36*	29
C=CCn1c(-c2ccc(OC)cc2)nc2nc3ccccc3nc21	-100	32	14	17	-2	nt	nt
COC(=O)c1cc(NC(=S)Nc2cc(Cl)cc(Cl)c2)cc(C(=O)OC)c1	-14	38	50*	49*	-4	33*	24
C/C(=N\N=c1/sc2ccccc2n1C)c1ccccn1	5	37	43*	43*	-9	35*	-13
CC(OC(=O)c1cccnc1SCc1cc(=O)n2ccccc2n1)c1ccccn1 (stereo unspecified)	1	40	24	33	-4	nt	nt
O=C(Nc1ccc(C(=O)Nc2ccccc2Cl)cc1)c1cccnc1	-6	21	3	24	2	nt	nt
Cc1ccc2cc(C)c(N3CCN(c4ccccn4)CC3)nc2c1	19	41	43*	53*	2	34*	38*
Cc1cc(C)cc(-n2ncc3c2CCCC3NC(=O)c2cc(C)oc2C)c1 (stereo unspecified)	-11	23	25	18	15	nt	nt
Cc1ccc(NC(=O)C(C)OC(=O)COc2cccc(C(F)(F)F)c2)cc1 (stereo unspecified)	6	20	-36	9	-2	nt	nt
COc1ccccc1/C=C/C(=O)c1cc(Br)ccc1OC(=O)c1ccco1	-53	49	42*	50*	25	42*	1
CC(=O)c1c(C)[nH]c(C(=O)OCc2csc(CC(=O)Nc3ccccc3C)n2)c1C	5	2	6	16	-14	nt	nt
O=C(Nc1ccc([N+](=O)[O-])cc1)N1CCc2ccccc2C1	7	12	-29	7	2	nt	nt
COc1ccc(C(=O)/C=C/c2ccc(OC3CSC3)cc2)cc1OC	10	30	42*	42*	-17	28	10
FC(F)(F)c1nnc2sc(-c3ccccn3)nn12	-3	12	6	16	2	nt	nt
SMILES	PfHsp90 set2	tim23-1 inh	TIM10 inh	tim10-1 inh	B2AR ag	tim10-1 conf	tim10 confirm
Cc1ccc([N+](=O)[O-])cc1S(=O)(=O)Nc1cccc(S(=O)(=O)NC2=NCCC2)c1	nt	-2	-9	-9	7	nt	nt
COc1ccc(S(=O)(=O)n2nc(OC(=O)c3cccs3)cc2N)cc1	16	40	44*	45*	-11	31*	52*
CCc1n[nH]c(=S)n1/N=C/c1ccc(N(CC)CC)cc1	-2	19	45*	42*	15	11	23
Cc1cccc(NC(=S)NN(Cc2ccccc2)c2ccccc2)c1C	-12	16	43*	30	4	nt	-21
CS(=O)(=O)N(CC(=O)Nc1cccc([N+](=O)[O-])c1)c1ccccc1	-9	13	3	-1	2	nt	nt
CCc1sc(C(=O)Nc2ncccc2O)cc1C	nt	22	10	6	-1	nt	nt
COc1ccc(-n2c(C)cc(C(=O)CCl)c2C)cc1	-17	44	3	-42	31	nt	nt
C/C(=N\NC(=O)C(c1ccccc1)c1ccccc1)c1ccc(O)cc1	9	23	10	17	-16	nt	nt
O=C(c1ccco1)N1CCN(c2ncnc3scc(-c4ccccc4)c23)CC1	13	28	44*	47*	-13	42*	-3
O=C(CN(C(=O)c1ccccc1Cl)N1C(=O)CCCC1=O)c1ccc(Cl)cc1	23	15	-30	1	1	nt	nt
CCOc1ncc(S(=O)(=O)N2CCN(CC)CC2)cc1C(=O)O	-6	8	4	6	6	nt	nt
CC(=O)NC(c1cccs1)c1cc(F)c2cccnc2c1O (stereo unspecified)	-13	50	8	40	7	nt	nt
O=C(COc1ccccc1F)Nc1ccc(S(=O)(=O)N2CCCC2)cc1	-15	29	44*	50*	-3	30	33*
CCCN1CCN(CC(O)COC(c2ccc(OC)cc2)c2ccc(OC)cc2)CC1 (stereo unspecified)	20	nt	nt	nt	4	nt	nt
Cc1ccc(C)c2nc3sc(C(=O)N4CCCc5ccccc54)c(N)c3cc12	-1	41	46*	36	-401	nt	29
O=C(Nc1cccnc1)c1ccc([N+](=O)[O-])s1	-1	44	56*	14	-3	nt	53*
OC(CNCC(c1ccc(Cl)cc1Cl)c1c[nH]c2ccccc12)c1ccccc1 (stereo unspecified)	nt	-2	59*	54*	23	-16	61*
O=S1(=O)N[C@@H](CC2CCCCC2)COc2cc(Br)ccc21	43	39	-2	13	0	nt	nt
CC(OC(=O)Cc1ccsc1)C(=O)Nc1ccc(C(N)=O)cc1 (stereo unspecified)	6	-2	-3	0	-12	nt	nt
C[n+]1c2n(c3ccccc31)N=C(c1ccc(Br)cc1)CS2	nt	27	43*	44*	-23	44*	32*
